# In all, about 25,000 sequences were measured (“ln(normalized median fluorescence intensity)”: median about 9.7, highest 2% from about 11 on). The entries come from a sample that favours the highest values as a whole.
# System: PfAP2-HC AP2 domain (GST-tagged)
# Experiment: gcPBM binding intensity (ln(normalized median fluorescence intensity)); higher = stronger DNA binding
# Outline: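 Binding intensity is defined as the maximum Masliner-normalised natural-log median intensity across replicate spots for either probe orientation. It was measured on an Agilent 4 × 180k array of primer-extended double-stranded 36-bp intergenic genomic probes and negative controls, to which GST-tagged P. falciparum DNA-binding domains made in E. coli were applied for 1 h in 1× PBS with 1% milk, 0.2 mg/ml BSA, 0.5% salmon testes DNA and 0.03% Triton X-100. Detection was by Alexa488 anti-GST antibody and scanning at 488 nm.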
row,Sequence,gcPBM binding intensity (ln)
1,TGCATATACTCAAGCACACATATATATATATATATA [CACACA_site4733],9.71
2,ACAGTATATTAAAAAATACACACGTATTATATCTAC [CACACA_site2640],9.83
3,ATATATGGGTAGTATACACACTGTATATTTAGGAAT [CACACA_site7357],9.91
4,TAAATAAAAAAACACACACACATATATATATATATA [CACACA_site2269],11.4
5,TAATAATAAAAATAAACACACATATATCTGTATTTA [CACACA_site5572],9.74
6,AAGTAAAAAAATAGCACACACACAAAAACACCCACA [CACACA_site1291],10.8
7,CAAAAAAAATTATACACACACACACCGATATATATA [CACACA_site4719],11.1
8,TATACAATATAAAATACACACGCACCCAAAAAAAAA [CACACA_site9174],10.3
9,TTGTTAGAGTATATTGAAAGGATAACCTTTTTTTAT [XGTACX_negctrl_site122],9.43
10,AAAAAAAAAAAACACACACACATAGACCTCCAATAG [CACACA_site3562],10.3
11,CACGCACGCACATACACACACATACACATATAAATA [CACACA_site6907],10.1
12,TATATTTGTACATGATATTTTTTTTTTCTTTTAAAA [CACACA_negctrl_site754],9.43
13,CAAAAGAAGGTAAACACACACACACGCATACAAAAA [CACACA_site7724],10.4
14,AAAAAAAAAAAAAAATGTACAAAAATTACTATAAAA [XGTACX_site7683],9.48
15,TATTACCCATATTATACACACATATATTATATATAT [CACACA_site1567],10.2
16,AAATATAAAAAATATACACACATATAAAATCTATAT [CACACA_site7406],9.91
17,AAAAAGAAAAAACTTACACACATATATACACCCATG [CACACA_site8079],11.3
18,TTATAACTTTTCACAAGTACATATATATATGTATAA [XGTACX_site2306],9.53
19,ATTAAATAAAAAAACACACACATATATACATATATA [CACACA_site3445],10.6
20,AAAAATTTGGCATACACACACACACCCACACCCACA [CACACA_site587],10.4
21,ATCAAGCACGAACACACACACACACGCACGCCCACA [CACACA_site6308],11.4
22,ACCGTGGGAGGACACACACACACACGCACATATATA [CACACA_site6289],11.1
23,AATATTTTTTTATAAACACACATATATATAAATATA [CACACA_site3524],9.53

row,Sequence,gcPBM binding intensity (ln)
1,ATAATAAGCAAACACACACACACAAAAAAAAAAAAA [CACACA_site720],11.6
2,AAACTTGACAGACACACACACACATATATAAAAAAA [CACACA_site757],10.4
3,CAAAATTAATAAGTCACACACACATATATAATATAT [CACACA_site798],11
4,CTAAAATACAGACACACACACACATATATATATATA [CACACA_site4150],11
5,ATGTATATGATTAAATGTACGTAAACAAATTTGTAA [XGTACX_site8174],9.81
6,CATATACTCGGACACACACACACACCGACAAAAAAA [CACACA_site4433],11.1
7,ATATTATATATATACACACACACATGCATGCACATA [CACACA_site7917],10.3
8,TGTATATTTGATTCATGTACATATTTTATTTTAACT [XGTACX_site5169],9.72
9,AAATTATTTCCGTGTACACATAAATATATATTTTAT [CACACA_site5121],9.89
10,CCCCCCCACGAACACACACACATACATACCACATAT [CACACA_site7149],11
11,AATACAATTTTTAACACACACACAATAATACAGATA [CACACA_site4823],11.2
12,AACACGCGCGGACACACACACACACCCACATATATA [CACACA_site5252],11.3
13,AATATAATATAATGCACACATAAAAAAAAAATCAAA [CACACA_site122],9.89
14,TATGTGAATATAATCACACACAATACGGAAACCCAC [CACACA_site2725],9.99
15,CAAAAAAATGTGAAGGCATGCAAATATGTAAAATAA [TGCATGCA_site921],10.9
16,ATAGCATATATTTTTTGTACATATGTTATATATATA [XGTACX_site2184],9.66
17,ATATATTTATATATATGTACATATTATGTTAAGAAA [XGTACX_site1111],9.69
18,CATACATACAAACACACACACATATATATACATACA [CACACA_site852],11.4
19,CTAATCGTGCACAACTGTACATTTGTCAAGGGCAAT [XGTACX_site8662],9.62
20,ATGCATAAAAGAAATACACACATAAATATATAAATA [CACACA_site2163],9.99
21,CATACATACAGACACACACACATATATATATATATA [CACACA_site2920],10.7
22,AACAAAAAAACAAACACACACACACCCATATATATA [CACACA_site3652],10.6
23,AAAATACACGCATACACACACACACGCGCACATATA [CACACA_site6448],10.6

row,Sequence,gcPBM binding intensity (ln)
1,AAAAACCATGGGCACACACACATAATATATAATATA [CACACA_site1425],10.4
2,AAAATCACAAGACACACACACACAAAAAAAAAAAAA [CACACA_site6791],11.5
3,ACCATATAAATAAACACACACACACGGATATAAATA [CACACA_site7157],10.6
4,TCATACTGTATATTTTGTACTTATATATATATTATA [XGTACX_site6136],10
5,TAAAATAAAACAAACACACACACACCCCCACAAAAA [CACACA_site3850],10.8
6,ATCTTGAAGATTATTTGTACACAAAAGTTAAAATAT [XGTACX_site242],9.47
7,CTTTCGGTTGGAGAGGTGCGCTTCTCCTTTATAATA,9.61
8,AGCATATTATCATATTGTACATATTATAATATATAT [XGTACX_site3907],9.69
9,CGCACAAAAATATACACACACACATATATATTTATT [CACACA_site3645],10.4
10,ATATGATTTCACAAGACACACACATACAAATTTATA [CACACA_site9296],10.1
11,ATACAACAGATATATACACACATATAACAATAATAA [CACACA_site7560],10
12,AATATATGGTTTCATGATATAAAATTCAATTTAATG [GTGCAC_negctrl_site610],9.51
13,TGAAATACGAATTATTGTACTTATGTGTAAGATGGC [XGTACX_site4472],9.71
14,AAAAAAAAAATATCATGTACAAATATAATAAAATTT [XGTACX_site3896],9.79
15,AGTATATAAAATACTGTATCGATGGGGGAGGGCGCA [CACACA_negctrl_site1612],9.91
16,TATAAAACAAATATATGTACATATCATAGTATAATA [XGTACX_site2965],9.75
17,TTTTTTATTATTATGTGTACGAATATGTGCATATAA [XGTACX_site1364],9.65
18,AAAAAAAAAAAAAACACACACACACCCATACAAAAT [CACACA_site1446],11.6
19,TTAAAATATACATAAACACACACAAAACGTTTAAGA [CACACA_site8267],10.4
20,TACAGACAGAAACACACACACACGCATAAAAAAAAA [CACACA_site1514],10.5
21,AAAAAAAAAAAAAAAAAAAAAAAAAAAATACGAAAG [GTGCAC_negctrl_site729],9.46
22,TTACAAATATTATAAAGTACAAACCAGTAGATTTTG [XGTACX_site2272],9.63
23,AAAAAAAAAAAACACACACACAAAAAAAAATATATA [CACACA_site1105],11.3

row,Sequence,gcPBM binding intensity (ln)
1,AAAGTTACATTCGACACACACATAACAACTAAATAA [CACACA_site3419],10.1
2,CACAAACAAAAACACACACACACACCGACAAAAATG [CACACA_site5362],10.6
3,ATAATATATATATAAACACACAAAAAAAATTATATA [CACACA_site1534],9.86
4,TAGATACATAAAAGTGGTACATATATATATATATAT [XGTACX_site6263],9.85
5,CATATACACGAACACACACACACACGCACAAAAAAA [CACACA_site6376],10.6
6,CAACATTTGAGACACACACACATACAAACAAACAAA [CACACA_site7538],11.2
7,ATAATCCTGAAACACACACACACACCCATAAATAAA [CACACA_site481],11.1
8,CAAAAGGATATGCACACACACACACGGATATTTATA [CACACA_site7099],11.4
9,TACATGTATAAATAAGCACACATGTGGATATGTACA [CACACA_site93],10
10,AAAAAGGAGAAACACACACACACACCCATATATATA [CACACA_site905],10.7
11,TATATTATTCATTAAGCACACATTATTTTTATAATA [CACACA_site6056],9.69
12,ATATATATATATGTCTGTACATAAAAAATAATAAAT [XGTACX_site3122],9.68
13,AGCACCCACCAACACACACACACACCCACCCACCGA [CACACA_site368],11.2
14,ATAAAAAAGAAACAAACACACATACATACAAACAAA [CACACA_site4256],10.3
15,TATATATAACTTTATTGTACAAAATATTATGTATTC [XGTACX_site981],9.66
16,CATTTGCACCCGCACACACACATAAAAAGAAAAATA [CACACA_site4350],11.1
17,GTATCAAAAGAATACACACACACATACAGATATATA [CACACA_site5975],11.2
18,AATAGATATATAAATACACACAAACATACCTATATA [CACACA_site7823],10.6
19,TTCAAATATAAATACACACACATAGCTACAAAATAA [CACACA_site4172],11
20,AATATGTACAGACATACACACATATTTATATTTATA [CACACA_site6694],9.88
21,CATATACATAAACACACACACACATAAATAAATATA [CACACA_site4864],10.6
22,TATATATATATATATTGTACTATATAGTATCTTTTT [XGTACX_site1646],9.78
